Assay outcomes deposited in PubChem BioAssay by several laboratories.
PERK inh = human PERK inhibition, primary cell-based screen | AID 1416 | Q9NZJ5 | CHO PERK-DD fusion, SEAP luminescence translation reporter | hit rate 0.17% among 220,000 | inhibition, % at 5.6 µM;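 active = inhibition above the mean inhibition of all tested compounds plus 3 SD, set separately per screening campaign, cut at about 2.9% in these data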;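 note: PERK kinase domain activated by AP20187 dimerizer at 100 nM; 0% = DMSO with dimerizer and 100% = rapamycin at 8.4 µM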
eIF4H FP inh = inhibitors of RNA binding by human eIF4H; hit rate 0.94% among 290,000; eIF4H fluorescence polarization binding assay; AID 2012; inhibition, % at 35 µM;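 note: calls also rest on retests at 20 µM and on dose response follow-up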
PABP polyA inh = PABP-poly(A) binding inhibition; P11940; PABP-poly(A) RNA binding, fluorescence polarization; inhibition, % at 35 µM; hit rate 1% among 290,000;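 note: calls also rest on retests at 20 µM and on dose response follow-up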
MLLE-PAM2 inh = inhibitors of microRNA-mediated deadenylation, human PABP1 MLLE binding; AID 588489; P11940; hit rate 0.36% among 360,000; inhibition, % at 20 µM; GST-MLLE / FITC-PAM2 fluorescence polarization; in the data active = inhibition above about 35%, passing the limit was not always enough;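 note: plate controls were DMSO wells with GST-MLLE for no effect and wells lacking GST-MLLE protein for full effect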
GRK2 inh = human GRK2 inhibition via aptamer displacement; bead flow cytometry, FAM-aptamer displacement from GRK2; inhibition of aptamer binding, % at 10 µM; hit rate 0.59% among 330,000;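 active = inhibition of aptamer binding above 40%, roughly 3 SD of noise, on plates passing a quality check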;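 note: median bead fluorescence of bound FAM aptamer so fluorescent compounds give negative values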
Target sequence (P25098 whole entry, looked up): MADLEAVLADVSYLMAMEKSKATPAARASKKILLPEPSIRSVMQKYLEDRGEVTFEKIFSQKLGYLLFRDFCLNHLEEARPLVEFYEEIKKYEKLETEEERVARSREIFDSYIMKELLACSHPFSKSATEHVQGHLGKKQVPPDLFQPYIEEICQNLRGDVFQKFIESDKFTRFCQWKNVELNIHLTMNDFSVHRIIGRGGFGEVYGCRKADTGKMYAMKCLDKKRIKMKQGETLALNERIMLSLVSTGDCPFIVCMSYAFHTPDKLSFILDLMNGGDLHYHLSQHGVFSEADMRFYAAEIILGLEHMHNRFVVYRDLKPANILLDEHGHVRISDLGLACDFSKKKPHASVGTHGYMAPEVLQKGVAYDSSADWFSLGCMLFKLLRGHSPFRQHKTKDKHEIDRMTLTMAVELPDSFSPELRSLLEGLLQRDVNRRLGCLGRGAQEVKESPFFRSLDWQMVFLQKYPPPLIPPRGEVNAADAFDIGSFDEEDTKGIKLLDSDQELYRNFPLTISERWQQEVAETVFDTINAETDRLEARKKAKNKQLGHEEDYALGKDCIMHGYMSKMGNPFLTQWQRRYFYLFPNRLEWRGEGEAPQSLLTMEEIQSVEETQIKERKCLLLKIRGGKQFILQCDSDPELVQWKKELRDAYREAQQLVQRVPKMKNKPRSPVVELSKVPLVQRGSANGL
* = called active by the depositor; ? = inconclusive; nt = not tested or not shown; + = active, no number. A selection: hits, their analogues and other compounds. The true share with any hit is near 1.9%. Unless noted, the rule behind the calls is not given here.

SMILES	PERK inh	eIF4H FP inh	PABP polyA inh	MLLE-PAM2 inh	GRK2 inh
CCOc1ccc(NC(=O)CCN2C(=S)NC(C)(C)CC2C)cc1 (stereo not given)	1	5.7*	75*	-49	0
CCC(=O)/C=C1/Sc2ccc(OC)cc2N1CCO	1	-6	8	45*	0
NC(=O)c1ccc(/C=N/O)nc1	1	-5	13	6	0
O=C(CCS(=O)(=O)c1ccc2c(c1)NC(=O)CS2)NCCc1ccc(Cl)cc1	nt	13	7	-12	10
CC(C)[N+](C)(C)CC(O)CN(c1ccccc1)c1ccccc1 (stereo not given)	0	-4	66*	-128	0
CC(C)Cc1nnc(NC(=O)CCC(=O)NC2CCCCCC2)s1	nt	0	0	7	0
Cc1ccc(NC(=O)c2cc(S(=O)(=O)N3CCCC3)c[nH]2)c(C)c1	nt	21	9	11	5
O=C(CNC(=O)Cc1ccccc1)N=Nc1c(O)[nH]c2ccccc12	nt	3	6	6	0
COc1cc(OC)c([N+](=O)[O-])cc1/C=N/NC(=O)c1ccncc1	1	59*	12*	22	2
Cc1ccc(-n2c(SCC(=O)N/N=C/c3c(C)nn(-c4ccccc4)c3C)nc3ccccc3c2=O)cc1	1	-4	-11	38*	0
O=C(CSc1nc(-c2ccccc2)cc(=O)[nH]1)Nc1ccc(F)c(F)c1	nt	-7	10	-6	0
Cc1ccc(NC(=O)c2cc(S(=O)(=O)N(C)C)ccc2N2CCCC2)cc1F	nt	-6	-8	-8	0
CCc1nc2ccc(C(=O)NCCCN3CCCC3=O)cn2c1N(CC)C(=O)NCCc1ccccc1	nt	nt	nt	4	nt
O=C1C=CC2=C3c4cc(O)c(O)cc4CC3(O)COC2=C1O (stereo not given)	nt	nt	nt	35	nt
CC(C)Sc1nc(-c2ccccc2)cc(=O)[nH]1	0	6	-3	9	3
Cc1ccc(C(=O)Sc2cccccc2=O)cc1	nt	43	12	50*	1
Cc1c(NC(=S)NC(=O)c2cccc3ccccc23)cccc1C(=O)O	nt	-10	-9	44*	0
CCn1c(O)c(C#N)c(C)cc1=O	2	78*	46	13	0
CC(C)Cc1cc(C(=O)Nc2ccc(F)cc2F)no1	2	1	-4	-12	2
COc1ccc(-c2ccc(-c3nc4ccc(C)cn4c3NC3CCCCC3)cc2OC)cc1	nt	nt	nt	-4	2
O=C(O)/C=C/c1ccc([N+](=O)[O-])o1	1	82	-7	-14	33
CCN(CC)Cc1cc(O)c(CN(CC)CC)cc1O	0	?	-3	74*	nt
O=C(NNC(=O)C1C2CCC(C2)C1C(=O)O)c1ccc(Br)o1 (stereo not given)	1	-2	59*	nt	3
CCCN1CCN(CCCNC(=O)Cn2nc(C)n3c(cc4cc(F)ccc43)c2=O)CC1	nt	2	-11	-3	3
CCCCOC(=O)C1C2C=C[C@]3(CN(CCCOC)C(=O)[C@H]13)O2 (stereo not given in full)	3.4*	5	3	-12	2
SMILES	PERK inh	eIF4H FP inh	PABP polyA inh	MLLE-PAM2 inh	GRK2 inh
CCN(CC)CCCC(C)NC(=O)c1ccc(C(F)(F)F)cc1 (stereo not given)	1	+	54*	-4	0
FC(F)(F)c1ccc(Cl)c(-n2c(-c3ccco3)n[nH]c2=S)c1	nt	-10	-1	-46	1
COCCN(C(=O)CSc1ccc2c(c1)OCCO2)c1c(N)n(CC(C)C)c(=O)[nH]c1=O	nt	nt	nt	42*	6
COc1cccc(C(C#N)NCCCNC(C#N)c2cccc(OC)c2OC)c1OC (stereo not given)	nt	nt	nt	-58	nt
COC(=O)Nc1ccc(SCC(=O)c2cccc([N+](=O)[O-])c2)cc1	nt	-3	-4	42*	0
CN(C[C@H](Cc1ccccc1)N(CCN(CCc1ccccc1)N=O)N=O)N=O	1	-8	57*	-9	0
CC1=NN(c2ccc(C(=O)O)cc2)C(=O)/C1=C/c1ccc(-c2ccccc2F)o1	nt	28	18	33	0
CCN(CC(=O)NCc1cccs1)CC(=O)Nc1cccc(S(N)(=O)=O)c1	nt	nt	nt	3	5
Cc1ccc2c(c1)C(=O)N1[C@H]3c4ccccc4OC[C@@H]3[C@H](c3ccccc3)[C@]1(C)C(=O)N2	nt	nt	nt	3	93*
COc1ccc(NC(=O)c2ccco2)cc1N	1	92*	74*	-2	0
CCCCCC(=O)N1CC2(CC)CN(C(=O)CCCCC)CC(CC)(C1)C2=O	1	99*	92*	-8	0
CC(C)(C)c1ccc(C(=O)NCCCNC(=O)c2ccco2)cc1	nt	-5	-1	4	0
COc1ccccc1CNC(=O)CCC(=O)N1Cc2cccc(OC)c2Oc2ncccc21	nt	-12	11	-2	1
CC(=O)c1cc(O)c2ccccc2c1O	0	13	32	41*	4
Cc1ccccc1SCC(=O)NC1CCOC1=O (stereo not given)	2	4	2	40*	0
CCc1nc(SCc2ccccc2C)n[nH]1	nt	-2	7	-4	0
C[C@H]1CN([C@@H](C)CO)C(=O)Cc2cc(NC(=O)Cc3ccccc3)ccc2O[C@H]1CN(C)C(=O)Nc1cccc2ccccc12	nt	nt	nt	-7	1
COc1ccc(/C=C2\CCOC2=O)cc1	2	7	-9	25	0
O=C(CN(C(=O)c1csnn1)c1cccc(Cl)c1)NC1CCCCC1	nt	-5	6	14	0
O=C(OCC(=O)N1CCN(C(=O)c2ccco2)CC1)c1cc(-c2ccco2)nc2ccccc12	-1	85*	70*	19	13
COC(=O)Cc1n[nH]c(=O)c2ccccc12	3.5*	1	7	4	7
COC(=O)c1ccc(-c2sc3nc(N4CCOCC4)c4c(c3c2N)CCCC4)o1	-1	3	6	nt	23
CCc1ccc(OCC(=O)NNCC(=O)Nc2ccc(OC)cc2)cc1	nt	nt	nt	15	nt
COC(=O)c1cccc(CSc2nc(-c3ccccc3)c(C#N)c(=O)[nH]2)c1	nt	-2	15	16	3
CCOC(=O)C1=C(COC(=O)C2CC(=O)N(c3ccc(C)cc3)C2)NC(=O)NC1C (stereo not given)	nt	nt	nt	-5	5
SMILES	PERK inh	eIF4H FP inh	PABP polyA inh	MLLE-PAM2 inh	GRK2 inh
CC1CC(C)(C)NC(=S)N1CCCC(=O)Nc1ccc(Cl)cc1 (stereo not given)	0	+	85*	-93	3
COc1ccc(CCNC(=O)CCCn2c(=S)[nH]c3ccsc3c2=O)cc1OC	nt	nt	nt	-12	nt
Nc1ncnc2c1ncn2[C@@H]1O[C@H](C(=O)Nc2ccc(Oc3ccccc3)nc2)[C@@H](O)[C@H]1O	nt	nt	nt	-2	nt
O=C(NNC(=S)NC1CCCCC1)c1sc2ccccc2c1Cl	2	15	1	14	0
Cc1cc(C)c(S(=O)(=O)N2CCOC2CNC(=O)C(=O)NCCN2CCOCC2)c(C)c1 (stereo not given)	nt	-6	3	-5	1
O=C(O)CSc1cc(C(=O)c2cc(F)ccc2O)cn2c(=O)c3c(-c4ccccc4)csc3nc12	0	50*	30	-18	6
COc1cccc(NC(=O)c2ccc(-c3ccc([N+](=O)[O-])cc3)o2)c1	0	55	36*	17	10
Cc1cc([N+](=O)[O-])nn1CC(=O)N/N=C/c1ccccc1F	0	58*	+	-2	1
CC(=O)Nc1c(NC(C)C)c2ccccc2oc1=O	1	5	0	1	2
NC(=O)CC1NC(=O)c2cc([N+](=O)[O-])cc(I)c2OCCC(C(N)=O)NC(=O)[C@@H]2CCCN2C1=O (stereo not given in full)	0	+	59	nt	2
Cc1cccc(C2Nc3cccc4cccc(c34)N2)c1	nt	53*	17	-6	0
